In PubChem BioAssay (NCATS):
Results filed as inconclusive are left out. A call without a number means that no potency is given here. The source made the active and inactive calls. Unless noted, calls come from the whole dose curve; as a rule, active = well fitted curve in the direction sought with a large enough effect; inconclusive = small, poorly fitted or top-dose-only effect, or another doubt; inactive = no such curve, though single readings can be large; an effect the other way counts as inactive or inconclusive.

Assays:
[1] = qHTS Assay for Modulators of Human Peripheral Myelin Protein 22 (PMP22) Expression/Activity (AID 1967; active = well fitted curve in the direction sought with a large enough effect in the signal ratio; the % refers to the signal ratio)
Procedure, shortened: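 Engineered MSC80 cells, Pmp22-promoter green and EF-alpha red luciferase reporters; 24h compound treatment at 37 °C. Concentration-response fits on green, red and ratio signals, each overlap-corrected, with %Activity normalized to untreated wells.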

[2] = biological target: Ferritin light chain (Equus caballus) (UniProt P02791); experiment: qHTS Validation Assay for Identification of Novel General Anesthetics (AID 2323)
Sequence of Ferritin light chain (Equus caballus) (P02791 2-175 limits assumed): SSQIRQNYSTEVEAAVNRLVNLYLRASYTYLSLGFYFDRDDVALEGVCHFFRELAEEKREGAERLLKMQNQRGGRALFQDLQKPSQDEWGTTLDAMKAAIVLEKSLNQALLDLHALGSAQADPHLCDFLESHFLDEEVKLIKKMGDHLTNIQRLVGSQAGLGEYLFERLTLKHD
Procedure, shortened: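 Normalized fluorescence response, scaled between free 1-AMA and 1-AMA/apoferritin complex, fitted to a four-parameter Hill equation for concentration-effect values. Binding mix: 10 uM horse-spleen apoferritin, 50% saturated 1-AMA in PBS; read 380/535 nm after 10 min.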

[3] = biological target: ATP-dependent DNA helicase Q1 (Homo sapiens) (UniProt P46063); experiment: qHTS Validation Assay for Inhibitors of RecQ-Like Dna Helicase 1 (RECQ1) (AID 2353)
Procedure, shortened: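 50 nM RECQ1T1 preincubated 15 min with compound in Tris pH 8.0 buffer with MgCl2, DTT, Tween-20 and 2.5 ug/ml poly(dI-dC); started with 200 nM TAMRA/BHQ-2 forked duplex and 2 mM ATP. Unwinding read as fluorescence (525/598 nm), two reads 2 h apart.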

[4] = Cytometric Cell-Based qHTS for Inhibitors of the mTORC1 Signaling Pathway in MEF (Tsc2-/-, p53-/-) Cells (AID 2660);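 note: percent of cells above a phospho-rpS6 to PI ratio cutoff in each well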
Procedure, shortened: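 Percent of cells positive for normalized phospho-S6 staining is reported, with the cutoff set from rapamycin (7.5 nM) versus DMSO wells. Tsc2-/-, p53-/- MEFs received compound for 24 hrs.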

[5] = High Content Imaging Cell-Based qHTS for Inhibitors of the mTORC1 Signaling Pathway in MEF (Tsc2-/-, p53-/-) Cells (AID 2666); settings: at 38.3 µM (top of the series);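 note: percent of cells scored positive for phospho-rpS6 Ser235/236 immunostaining by imaging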
Procedure, shortened: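 Phospho-rpS6 (Ser235/236) immunofluorescence, normalized and scored as % positive cells using rapamycin and DMSO controls, was read in empty-vector Tsc2-/-, p53-/- MEFs after 24 h compound exposure at 37 C; propidium iodide counted cells.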

[6] = High Content Imaging Cell-Based qHTS for Inhibitors of the mTORC1 Signaling Pathway in MEF Cells (AID 2667);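 note: Tsc2-/- p53-/- MEFs stably re-expressing wild-type Tsc2 exposed 24 h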
Procedure, shortened: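 WT MEFs (Tsc2-/-, p53-/- re-expressing Tsc2), in DMEM + 10% FBS, were treated with compound for 24 h at 37 C. Cells were then fixed and stained for phospho-rpS6 Ser235/236 with propidium iodide as cell count. Values are % positive cells, with thresholds set against rapamycin-treated cells.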

[7] = Cytometry Cell-Based qHTS for Inhibitors of the mTORC1 Signaling Pathway in MEF cells (AID 2668);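 note: Tsc2-/- p53-/- mouse embryonic fibroblasts stably re-expressing wild-type Tsc2; percent cells positive for phospho-rpS6 Ser235/236 relative to propidium iodide stain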
Procedure, shortened: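 In MEFs grown in DMEM + 10% FBS, a 24 hrs compound exposure preceded imaging of phospho-rpS6 Ser235/236 by laser-scanning cytometry.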

[8] = Validation screen for small molecules that induce DNA re-replication in MCF 10A normal breast cells (AID 463097); note: nearly all actives have a fitted effect of over 60% in size
Procedure, shortened: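 Following 48 hr compound incubation (37 C, 5% CO2), MCF 10A cells receive Hoechst for 40 min at 37 C. Nuclei are then scanned (excitation 405 nm, emission 500-530 nm) for total fluorescence intensity.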

[9] = biological target: Ubiquitin carboxyl-terminal hydrolase 2 (Homo sapiens) (UniProt O75604); experiment: qHTS Validation Assay for Inhibitors of Ubiquitin-specific Protease USP2a Using CHOP2 as the Reporter (AID 463106)
Sequence of Ubiquitin carboxyl-terminal hydrolase 2 (Homo sapiens) (O75604 whole entry, looked up): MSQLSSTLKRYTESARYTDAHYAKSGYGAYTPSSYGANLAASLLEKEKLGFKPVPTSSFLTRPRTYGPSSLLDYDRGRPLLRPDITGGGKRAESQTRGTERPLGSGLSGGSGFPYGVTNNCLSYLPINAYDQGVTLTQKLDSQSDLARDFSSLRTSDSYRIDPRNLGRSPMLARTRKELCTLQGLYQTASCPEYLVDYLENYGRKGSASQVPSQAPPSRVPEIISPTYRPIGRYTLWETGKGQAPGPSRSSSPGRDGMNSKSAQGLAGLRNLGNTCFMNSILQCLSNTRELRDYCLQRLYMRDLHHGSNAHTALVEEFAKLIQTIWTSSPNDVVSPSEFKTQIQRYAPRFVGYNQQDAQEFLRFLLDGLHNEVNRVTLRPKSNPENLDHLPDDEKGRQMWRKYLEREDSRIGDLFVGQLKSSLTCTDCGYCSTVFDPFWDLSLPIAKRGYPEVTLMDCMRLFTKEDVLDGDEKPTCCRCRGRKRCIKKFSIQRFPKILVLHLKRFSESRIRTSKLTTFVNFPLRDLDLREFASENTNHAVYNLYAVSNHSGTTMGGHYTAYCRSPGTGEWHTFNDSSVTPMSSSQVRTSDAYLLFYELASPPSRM
Procedure, shortened: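 USP2 core (10 nM final) was preincubated with compound 30 min at RT in pH 8.0 Tris/CaCl2/beta-ME/CHAPS buffer. Ub-CHOP2 and reporter substrate (25 nM final each) were then added, with fluorescence (Ex 485/Em 531) read after 60 min. Data were normalized to NEM full inhibition and fitted to concentration-response curves.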

[10] = biological target: DNA polymerase III PolC-type (Bacillus subtilis (strain 168)) (UniProt P13267); experiment: qHTS Validation Assay for the Inhibitors of DNA Replication in Gram-Positive Bacteria (AID 485295);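 note: reconstituted holoenzyme with PolC plus beta clamp SSB and primase; PicoGreen fluorescence of double-stranded DNA made on primed circular M13 template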
Sequence of DNA polymerase III PolC-type (Bacillus subtilis (strain 168)) (P13267 whole entry, looked up): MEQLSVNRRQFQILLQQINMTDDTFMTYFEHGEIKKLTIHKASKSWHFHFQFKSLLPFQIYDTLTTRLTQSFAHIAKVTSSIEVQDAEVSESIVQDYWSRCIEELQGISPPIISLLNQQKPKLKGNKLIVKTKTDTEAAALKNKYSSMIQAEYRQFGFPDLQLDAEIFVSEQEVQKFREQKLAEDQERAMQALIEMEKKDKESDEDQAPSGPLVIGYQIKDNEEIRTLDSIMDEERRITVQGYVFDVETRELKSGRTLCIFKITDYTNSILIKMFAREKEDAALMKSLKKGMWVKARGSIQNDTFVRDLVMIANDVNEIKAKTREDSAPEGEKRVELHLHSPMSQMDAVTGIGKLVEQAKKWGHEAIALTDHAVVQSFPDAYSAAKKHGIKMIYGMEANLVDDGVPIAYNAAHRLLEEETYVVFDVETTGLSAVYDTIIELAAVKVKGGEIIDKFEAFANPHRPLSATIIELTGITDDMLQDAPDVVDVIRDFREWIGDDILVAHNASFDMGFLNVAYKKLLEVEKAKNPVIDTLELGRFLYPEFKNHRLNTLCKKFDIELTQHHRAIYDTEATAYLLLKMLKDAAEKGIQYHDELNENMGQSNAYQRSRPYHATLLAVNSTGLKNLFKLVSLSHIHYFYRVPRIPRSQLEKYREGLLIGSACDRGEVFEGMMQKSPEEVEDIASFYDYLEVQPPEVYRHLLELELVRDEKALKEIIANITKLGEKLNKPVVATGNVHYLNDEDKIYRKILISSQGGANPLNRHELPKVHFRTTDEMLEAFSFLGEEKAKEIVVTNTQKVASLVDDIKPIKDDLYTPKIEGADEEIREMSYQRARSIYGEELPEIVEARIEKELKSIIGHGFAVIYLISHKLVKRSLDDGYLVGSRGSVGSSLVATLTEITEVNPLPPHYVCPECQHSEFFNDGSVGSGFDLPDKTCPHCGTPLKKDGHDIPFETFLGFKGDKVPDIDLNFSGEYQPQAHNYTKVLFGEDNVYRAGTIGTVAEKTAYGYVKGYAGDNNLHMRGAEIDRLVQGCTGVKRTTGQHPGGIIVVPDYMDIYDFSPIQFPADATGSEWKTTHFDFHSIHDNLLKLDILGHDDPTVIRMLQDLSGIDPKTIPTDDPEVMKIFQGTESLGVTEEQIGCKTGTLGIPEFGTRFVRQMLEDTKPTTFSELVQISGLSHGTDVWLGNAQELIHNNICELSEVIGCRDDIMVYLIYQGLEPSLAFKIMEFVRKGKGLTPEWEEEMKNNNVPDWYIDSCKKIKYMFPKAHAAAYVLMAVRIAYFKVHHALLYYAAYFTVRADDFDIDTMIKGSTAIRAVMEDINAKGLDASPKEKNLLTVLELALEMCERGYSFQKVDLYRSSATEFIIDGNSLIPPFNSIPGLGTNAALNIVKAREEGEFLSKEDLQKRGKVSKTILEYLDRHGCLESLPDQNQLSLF
Procedure, shortened: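 Inhibition of DNA synthesis by the reconstituted PolC holoenzyme, monitored through PicoGreen staining of dsDNA formed from ssM13Gori, dNTPs and NTPs, with compound preincubation and room-temperature reaction.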

[11] = biological target: Tumor susceptibility gene 101 protein (Homo sapiens) (UniProt Q99816); experiment: qHTS Validation Assay for Iinhibitors of HIV-1 Budding by Blocking the Interaction of PTAP/TSG101 (AID 485342; calls by dose curve)
Sequence of Tumor susceptibility gene 101 protein (Homo sapiens) (Q99816 whole entry, looked up, the tested form may be a part): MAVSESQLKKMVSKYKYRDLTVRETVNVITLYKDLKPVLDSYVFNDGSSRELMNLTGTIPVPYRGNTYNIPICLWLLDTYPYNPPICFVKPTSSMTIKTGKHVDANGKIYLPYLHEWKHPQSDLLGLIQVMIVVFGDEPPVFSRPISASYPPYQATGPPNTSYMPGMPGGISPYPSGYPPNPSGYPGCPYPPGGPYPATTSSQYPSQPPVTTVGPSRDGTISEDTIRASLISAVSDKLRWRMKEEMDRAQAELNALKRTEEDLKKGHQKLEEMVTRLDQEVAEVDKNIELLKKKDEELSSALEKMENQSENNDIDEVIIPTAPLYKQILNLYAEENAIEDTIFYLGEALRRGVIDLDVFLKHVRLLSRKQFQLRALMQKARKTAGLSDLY
Procedure, shortened: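 Compound wells held the Tsg101 binding domain (10 uM) and a FITC-conjugated PTAP peptide (50 nM) in buffer at pH 7.5 containing 0.15 M NaCl and 0.01% Tween 20; polarization was recorded after 20 min, r.t.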

[12] = qHTS Validation Assay to Find Inhibitors of Chronic Active B-Cell Receptor Signaling (AID 485345; active = well fitted curve in the direction sought with a large enough effect in the main read-out, with a control signal flat, not every such curve was filed as active)
Procedure, shortened: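 TMD8 ABC-DLBCL cells stably carrying doxycycline-inducible IkappaBalpha–green luciferase fusion plus unfused red luciferase; compounds 46 uM to 3 nM, 4 h at 37C with doxycycline. Corrected green/red luminescence ratio normalized to 10 uM MG-132 and basal cell wells; curves fitted.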

[13] = biological target: Beta-2 adrenergic receptor (Homo sapiens) (UniProt P07550); experiment: qHTS validation assay of beta-arrestin-biased ligands of beta2-adrenergic receptor (AID 485366)
Sequence of Beta-2 adrenergic receptor (Homo sapiens) (P07550 whole entry, looked up): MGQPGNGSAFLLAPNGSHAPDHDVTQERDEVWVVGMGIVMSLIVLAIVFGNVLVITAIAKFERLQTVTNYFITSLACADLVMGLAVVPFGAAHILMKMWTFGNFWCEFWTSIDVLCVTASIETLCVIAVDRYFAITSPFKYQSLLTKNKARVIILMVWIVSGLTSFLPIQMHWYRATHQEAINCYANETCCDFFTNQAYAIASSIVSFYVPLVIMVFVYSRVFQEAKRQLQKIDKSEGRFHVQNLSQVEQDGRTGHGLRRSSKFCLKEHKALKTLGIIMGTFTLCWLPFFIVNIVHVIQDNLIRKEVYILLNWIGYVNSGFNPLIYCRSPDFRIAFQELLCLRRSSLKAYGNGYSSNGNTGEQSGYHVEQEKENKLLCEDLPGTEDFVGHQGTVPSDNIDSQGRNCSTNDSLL
Procedure, shortened: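 Luminescence from a tTA-responsive luciferase, induced when recombinant beta-arrestin is recruited to recombinant beta2-AR, served as the agonism signal. Cells were exposed to compound for 18 hr at 37 degrees C; titrations spanned up to 46 microM.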

[14] = biological target: ATP-dependent 6-phosphofructokinase (Trypanosoma brucei brucei) (UniProt O15648); experiment: qHTS Validation Assay to Find Inhibitors of T. brucei phosphofructokinase (AID 485368); settings: outcome: dose series up to 57.5 µM
Sequence of ATP-dependent 6-phosphofructokinase (Trypanosoma brucei brucei) (O15648 whole entry, looked up): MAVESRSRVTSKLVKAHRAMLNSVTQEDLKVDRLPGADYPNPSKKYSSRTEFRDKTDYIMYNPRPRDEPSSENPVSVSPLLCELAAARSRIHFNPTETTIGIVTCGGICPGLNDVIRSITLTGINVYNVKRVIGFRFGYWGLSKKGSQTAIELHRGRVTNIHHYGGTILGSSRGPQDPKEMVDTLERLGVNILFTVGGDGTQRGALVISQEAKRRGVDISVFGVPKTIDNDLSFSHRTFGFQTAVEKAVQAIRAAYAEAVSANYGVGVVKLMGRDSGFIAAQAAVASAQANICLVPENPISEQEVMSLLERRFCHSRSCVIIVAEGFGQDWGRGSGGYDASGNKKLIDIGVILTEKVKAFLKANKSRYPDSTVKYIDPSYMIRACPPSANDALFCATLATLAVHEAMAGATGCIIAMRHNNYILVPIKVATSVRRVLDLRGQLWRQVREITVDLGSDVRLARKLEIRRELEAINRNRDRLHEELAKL
Procedure, shortened: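 Activity was normalized between 1x (1.25 nM) PFK wells as no inhibition and enzyme-free wells as full inhibition, from luminescence after ADP-Glo detection of ADP made from 0.5 mM F6P and 0.1 mM ATP over 45 min.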

[15] = Quantitative high throughput screen for delayed death inhibitors of the malarial parasite plastid, 96 hour incubation (AID 488745); note: nearly all actives have a fitted effect of over 70% in size; note: potency is the fitted concentration of half-maximal effect
Procedure, shortened: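 Luciferase-expressing P. falciparum in erythrocytes (2% hematocrit, 0.1% parasitemia) incubated with compound for 96 h at 37 C, 5% CO2, in RPMI 1640 with 0.5% Albumax. Growth inhibition read as decreased luminescence.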

[16] = Quantitative high throughput screen for delayed death inhibitors of the malarial parasite plastid, 48 hour incubation (AID 488752); note: nearly all actives have a fitted effect of over 65% in size; note: potency is the fitted concentration of half-maximal effect
Procedure, shortened: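 Erythrocytes infected with firefly luciferase-expressing P. falciparum (2% hematocrit, 0.1% parasitemia) cultured with compound for 48 h at 37 C, 5% CO2, in RPMI 1640/0.5% Albumax. Growth inhibition read as loss of luminescence.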

[17] = biological target: Thioredoxin reductase 1, cytoplasmic (Rattus norvegicus) (UniProt O89049); experiment: qHTS Assay for Substrates of Mammalian Selenoprotein Thioredoxin Reductase 1 (TrxR1) (AID 488772);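 note: NADPH fluorescence in the first read after selenite addition and not the 8 min delta; a drop in NADPH fluorescence below the no-compound background marks a TrxR1 substrate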
Procedure, shortened: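 Quantitative HTS in Tris-HCl buffer at pH 7.5 with EDTA and Tween-20, using rat TrxR1, 400 uM NADPH and 400 uM selenite (final). A fall in initial NADPH fluorescence relative to background marked substrate behaviour.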

[18] = biological target: Thioredoxin reductase 1, cytoplasmic (Rattus norvegicus) (UniProt O89049); experiment: qHTS Assay for Inhibitors of Mammalian Selenoprotein Thioredoxin Reductase 1 (TrxR1) (AID 488773); settings: Potency: inhibition;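 note: drop in NADPH fluorescence over an 8 min run after selenite addition; nearly all actives have a fitted effect of over 40% in size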
Procedure, shortened: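 Steps: enzyme (90 nM) plus NADPH (400 uM final), 5 min at ~22 deg C; compound added, 15 min; selenite (400 uM final) added; fluorescence followed for 8 min. Concentration-response curves derived from the normalized delta values.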

[19] = biological target: RecQ-like DNA helicase BLM (Homo sapiens) (UniProt P54132); experiment: qHTS Validation Assay for Inhibitors of Bloom's syndrome helicase (BLM) (AID 2364)
Sequence of RecQ-like DNA helicase BLM (Homo sapiens) (P54132 whole entry, looked up): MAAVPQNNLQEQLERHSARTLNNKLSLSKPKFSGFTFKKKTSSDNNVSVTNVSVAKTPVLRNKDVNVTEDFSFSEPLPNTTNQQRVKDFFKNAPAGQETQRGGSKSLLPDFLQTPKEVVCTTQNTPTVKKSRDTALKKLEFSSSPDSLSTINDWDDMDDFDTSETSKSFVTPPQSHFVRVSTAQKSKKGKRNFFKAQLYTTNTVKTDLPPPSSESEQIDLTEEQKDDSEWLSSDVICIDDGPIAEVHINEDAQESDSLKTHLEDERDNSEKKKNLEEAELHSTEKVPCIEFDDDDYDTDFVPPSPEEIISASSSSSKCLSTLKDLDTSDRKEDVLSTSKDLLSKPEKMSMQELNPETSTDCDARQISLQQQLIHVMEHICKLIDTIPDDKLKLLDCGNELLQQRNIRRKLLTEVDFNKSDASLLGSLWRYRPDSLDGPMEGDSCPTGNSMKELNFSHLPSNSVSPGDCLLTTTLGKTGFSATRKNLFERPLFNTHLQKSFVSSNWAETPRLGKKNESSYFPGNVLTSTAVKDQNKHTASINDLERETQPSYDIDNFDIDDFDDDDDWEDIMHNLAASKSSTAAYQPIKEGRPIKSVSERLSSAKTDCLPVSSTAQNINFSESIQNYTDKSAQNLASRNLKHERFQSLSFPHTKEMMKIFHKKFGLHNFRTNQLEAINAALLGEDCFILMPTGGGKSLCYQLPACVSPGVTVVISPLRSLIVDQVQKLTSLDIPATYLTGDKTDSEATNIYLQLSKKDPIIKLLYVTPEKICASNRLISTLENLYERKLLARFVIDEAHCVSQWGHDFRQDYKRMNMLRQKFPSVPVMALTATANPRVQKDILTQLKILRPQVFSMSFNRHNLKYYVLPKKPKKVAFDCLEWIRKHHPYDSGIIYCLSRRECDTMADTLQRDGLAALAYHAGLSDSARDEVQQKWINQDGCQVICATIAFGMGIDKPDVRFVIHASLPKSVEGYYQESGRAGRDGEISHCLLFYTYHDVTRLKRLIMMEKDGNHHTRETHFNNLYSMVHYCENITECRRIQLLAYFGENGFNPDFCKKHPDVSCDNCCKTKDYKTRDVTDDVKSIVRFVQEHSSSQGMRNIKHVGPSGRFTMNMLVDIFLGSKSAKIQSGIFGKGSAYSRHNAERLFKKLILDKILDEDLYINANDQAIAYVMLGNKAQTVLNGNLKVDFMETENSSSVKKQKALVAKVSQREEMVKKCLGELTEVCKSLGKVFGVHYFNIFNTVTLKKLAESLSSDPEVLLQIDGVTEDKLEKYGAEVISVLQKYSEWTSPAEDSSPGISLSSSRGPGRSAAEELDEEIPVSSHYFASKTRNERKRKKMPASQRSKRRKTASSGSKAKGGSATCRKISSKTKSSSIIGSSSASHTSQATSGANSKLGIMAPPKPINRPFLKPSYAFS
Procedure, shortened: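 50 nM BLM preincubated 15 min at room temperature with compound in pH 8.0 Tris buffer containing 2.5 ug/ml poly(dI-dC); started with 200 nM TAMRA/BHQ-2 forked duplex and 2 mM ATP (final). Unwinding read as TAMRA fluorescence increase, two reads 2 h apart.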

[20] = qHTS Assay for Identification of Small Molecule Inducers of Hypoxia Response (AID 2120; active = well fitted curve in the direction sought with a large enough effect in the signal ratio, with a control signal flat, not every such curve was filed as active; the % refers to the signal ratio)
Procedure, shortened: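 HRE-bla ME-180 cells in Opti-MEM with 0.5% dialyzed FBS, pre-plated 4-5 h, then compound titration for 17 h at 37 degrees Celsius. CCF4 loaded 2.5 h at room temperature; 460/530 nm ratio gave %Activity and AC50 for induction.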

SMILES | outcome [1] | outcome [2] | outcome [3] | outcome [4] | outcome [5] | outcome [6] | outcome [7] | Potency [8] | outcome [9] | Potency [10] | outcome [11] | outcome [12] | outcome [13] | outcome [14] | Potency [15] | Potency [16] | outcome [17] | Potency [18] | Potency [19] | outcome [20]
CC(=O)Oc1ccccc1C(=O)O | inactive | inactive | inactive | inactive | inactive | inactive | inactive | inactive | inactive | inactive | inactive | inactive | inactive | inactive | inactive | inactive | inactive | inactive |  | 
CC(C)NCC(O)COc1ccc(COCCOC(C)C)cc1 (stereo unspecified) |  | inactive | inactive | inactive | inactive | inactive | inactive | inactive | inactive | inactive | inactive | inactive |  | inactive | inactive | inactive | inactive | inactive | inactive | 
CC(C)C[C@H](NC(=O)[C@@H](O)[C@H](N)Cc1ccccc1)C(=O)O |  | inactive | inactive | inactive | inactive | inactive | inactive | inactive | inactive | inactive | inactive | inactive |  |  | 370 nM (active) | 1040 nM (active) | inactive | inactive | inactive | 
Nc1ccc(S(=O)(=O)Nc2ccnn2-c2ccccc2)cc1 | inactive |  | inactive | inactive | inactive | inactive | inactive | inactive | inactive | inactive | inactive | inactive | inactive | inactive | inactive | inactive | inactive | inactive | inactive | 
CCCC(CCC)C(=O)O |  | inactive | inactive | inactive | inactive | inactive | inactive | inactive | inactive | inactive | inactive | inactive | inactive | inactive | inactive | inactive | inactive | inactive |  | inactive
Cc1cnc(NC(=O)C2=C(O)c3ccccc3S(=O)(=O)N2C)s1 |  | inactive | inactive | inactive | inactive | inactive | inactive | inactive |  | inactive | inactive |  | inactive |  | inactive | inactive | inactive |  | inactive | 
